{"source": "PubChem BioAssay AID624331", "about": "(National Center for Advancing Translational Sciences (NCATS), 2012)", "note": "Inconclusive results are not listed. Values without a mark were called inactive. Active and inactive are the calls of the source. The call rests on the fitted dose curve; in most records, active means well fitted activation curve with a large enough effect; inconclusive means small, poorly fitted or top-dose-only effect; inactive means no such curve, though single readings can be large or run the other way. Potency means the concentration at half of the fitted maximal effect."}
{"assay": "qHTS assay for re-activators of p53 using a Luc reporter: Hit Validation with no p53 Expressed; on activity change, positive = activation: 0% is about no effect", "conditions": "p53-null cells, luciferase reporter counter-screen; series mostly up to 46.1 µM; activity change, positive = activation: at the top concentration", "how_it_was_run": "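Without p53 expression, cells (1000/well, Opti-MEM + 10% FBS) were exposed 24 h at 37 deg C to compounds in a 1:5 series from 10 mM stock (top 46.1 µM in well). Luminescent signal read 10 min after Amplite addition; actives flag unspecific activation.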", "units": {"activity change, positive = activation": "%"}}
{"smiles": "Cc1cccc(/C(N)=N/OC(=O)c2ccc3c(c2)OCO3)c1", "activity change, positive = activation": 57.1}
{"smiles": "O=C(NCC(=O)N1CCN(c2ncccn2)CC1)c1ccc(F)cc1", "activity change, positive = activation": -6.5}
{"smiles": "CCN(Cc1ccccc1)C(=O)CN1C(=S)NC(C)(C)CC1C", "note": "(centres undefined)", "activity change, positive = activation": -54}
{"smiles": "O=C(N/N=C(\\c1ccccc1)c1ccccn1)c1ccccc1Cl", "activity change, positive = activation": -64.3}
{"smiles": "COc1ccc2c(c1)Cc1sc(NC(C)=O)nc1-2", "activity change, positive = activation": 29.1}
{"smiles": "C/C(=N\\OCC(=O)NC12CC3CC(CC(C3)C1)C2)c1cc2ccccc2o1", "activity change, positive = activation": -6.81}
{"smiles": "O=c1oc2ccccc2nc1/C=C(O)/C=C/c1ccc(F)cc1", "activity change, positive = activation": 55.3}
{"smiles": "Cc1occc1C(=O)NN=C1C2CC3CC(C2)CC1C3", "activity change, positive = activation": -3.28}
{"smiles": "Cc1ccc2nc(N3C(=O)C(O)=C(C(=O)c4ccc(C)o4)C3c3ccco3)sc2c1", "note": "(centres undefined)", "activity change, positive = activation": 31.9}
{"smiles": "CC(=O)/C=C(\\C)Nc1ccc(-c2cnc(-c3ccccc3)o2)cc1", "activity change, positive = activation": 2.82}
{"smiles": "CC(C)(C)c1ccc(S(=O)(=O)N2CCSC2)cc1", "activity change, positive = activation": 51.7}
{"smiles": "N/C(=N\\c1nc2ccccc2o1)NC(=O)c1ccc(F)cc1", "activity change, positive = activation": 63.9}
{"smiles": "CNC(=S)N/N=C(\\C)c1ccc(N2CCOCC2)cc1", "activity change, positive = activation": 33.4}
{"smiles": "Cc1nc(NCCc2ccccc2)c2nnn(Cc3ccccc3Cl)c2n1", "activity change, positive = activation": 34.4}
{"smiles": "Cc1cccc(Nc2nc(N3CCOCC3)nc(N3CCOCC3)n2)c1", "activity change, positive = activation": 17.9}
{"smiles": "CC(=O)N/C(=C/c1ccc2c(c1)OCO2)C(=O)Nc1ccccc1", "activity change, positive = activation": -13.1}
{"smiles": "CCCCn1c(/C=N/Nc2nc3ccccc3[nH]2)nc2ccccc21", "activity change, positive = activation": 87}
{"smiles": "O=C(NNC(=O)c1cccnc1SCc1cccc([N+](=O)[O-])c1)c1ccccn1", "activity change, positive = activation": -3.99}
{"smiles": "Cc1cc(-c2ccccc2)n2ncc(-c3ccccc3)c2n1", "Potency": "1840 nM (active)"}
{"smiles": "O=C(Nc1ccc2c(c1)CCC2)c1ccccc1", "activity change, positive = activation": 24.9}
{"smiles": "Cc1ccc(C)c(OCC(O)CN2C(C)CCCC2C)c1", "note": "(centres undefined)", "activity change, positive = activation": 14.9}
{"smiles": "COc1cccc(C(=O)Nc2ccc(NC(=O)C(C)(C)C)cn2)c1", "Potency": "461 nM (active)"}
{"smiles": "Cc1cc(C)c2nc(NNC(=O)c3ccc(S(=O)(=O)N4CCc5ccccc5C4)cc3)sc2c1", "activity change, positive = activation": 68.3}
{"smiles": "CCOc1ccc(-c2nnc(SCC(=O)N3CCNC3=O)o2)cc1", "activity change, positive = activation": 12.5}
{"smiles": "CCCCCc1nnc(NC(=O)C2CCCO2)s1", "note": "(centres undefined)", "activity change, positive = activation": -9.05}
{"smiles": "O=C(CSc1nnc(-c2ccc(F)cc2)c2ccccc12)Nc1ccccc1", "activity change, positive = activation": -15.3}
{"smiles": "Cc1ccnc(NC(=O)CCC2CCCCC2)c1", "activity change, positive = activation": 22.1}
{"smiles": "CCN(CC(=O)NCc1cccs1)c1ccc(S(=O)(=O)N2CCOCC2)cn1", "activity change, positive = activation": -11.2}
{"smiles": "NNc1nc(NCc2ccccc2)nc(N2CCOCC2)n1", "activity change, positive = activation": 13.5}
{"smiles": "CC(=O)NC(=S)Nc1ccc(NC(=O)c2cccs2)cc1", "activity change, positive = activation": -1.12}
{"smiles": "N/C(=N\\OC(=O)c1ccccc1Cl)c1ccc(Cl)cc1", "activity change, positive = activation": 46.8}
{"smiles": "COCCn1c(C)cc(C(=O)COc2ccc(N(C)S(=O)(=O)c3ccc(C)cc3)cc2)c1C", "activity change, positive = activation": -1.71}
{"smiles": "COCCNc1nc2sc3c(c2c(=O)n1Cc1ccco1)CCCCC3", "activity change, positive = activation": 14.1}
{"smiles": "CCc1ccc2c(CN(CC)Cc3nc4ccccc4c(=O)[nH]3)cc(=O)oc2c1", "activity change, positive = activation": 39.4}
{"smiles": "O=C(CN1C(=O)COc2ccccc21)Nc1ccc(F)cc1", "activity change, positive = activation": 36.7}
{"smiles": "NNC(=O)c1cccc(O)c1", "activity change, positive = activation": 8.43}
{"smiles": "O=C(CC1NC2CCCCC2NC1=O)Nc1ccc2c(c1)OCO2", "note": "(centres undefined)", "activity change, positive = activation": -8.77}
{"smiles": "O=C(Cn1cc(SCc2ccc(F)cc2)c2ccccc21)N1CCOCC1", "activity change, positive = activation": 16.4}
{"smiles": "C/C(=C\\COc1ccc2ccc(=O)oc2c1)CC[C@@H](O)C(C)(C)O", "activity change, positive = activation": -28.7}
